This is an account of results in PubChem BioAssay (Tox21).

Each structure is given as a SMILES string. Inconclusive results are not listed. Unmarked numbers belong to inactive results. Activity calls are given as the source filed them. Unless noted, calls come from the whole dose curve; as a rule, active = well fitted curve in the direction sought with a large enough effect in the repeat runs; inconclusive = weak or mixed curves; inactive = no such curve, though single readings can be large; an effect the other way counts as inactive or inconclusive.

Assay [1] in a line: qHTS assay to identify small molecule agonists of the NFkB signaling pathway (AID 1159509; active = well fitted curve in the direction sought with a large enough effect in the signal ratio in the repeat runs, not every such curve was filed as active; the % refers to the signal ratio; note: series mostly up to about 61 µM). The method in brief: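 Beta-lactamase reporter assay run in quantitative high-throughput format on an NF-kB-responsive ME-180 line, with 5 hr compound treatment and a FRET-based blue/green fluorescence readout.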
A short description of assay [2]: qHTS assay to identify small molecule agonists of the NFkB signaling pathway - cell viability counter screen (AID 1159515; calls by dose curve; note: series mostly up to about 61 µM; nearly all actives have a fitted effect of over 55% in size). Put shortly: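 Parallel cytotoxicity counter screen in ME-180 cells carrying an NFkB-response-element beta-lactamase reporter, 2,000 cells/well. Compound exposure lasted 5 hr at 37 C, 5% CO2. Cell viability was quantified by CellTiter-Glo luminescence.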

Assay [3] in a line: qHTS assay to identify small molecule agonists of the endoplasmic reticulum stress response signaling pathway (AID 1159516; active = well fitted activation curve with a large enough effect in the signal ratio in the repeat runs, not every such curve was filed as active; the % refers to the signal ratio). Put shortly:
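Using a HeLa line with an ESRE-driven beta-lactamase gene, agonist activity was measured by FRET substrate fluorescence (460 and 530 nm emission) after cells were treated with compounds for 5 hr at 37 C and 5% CO2.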
A general note: qHTS replaces the single test concentration by a dilution series.

Assay [4] in a line: qHTS assay to identify small molecule antagonists of the retinoid-related orphan receptor gamma (ROR-gamma) signaling pathway - cell viability counter screen (AID 1159520). Note: nearly all actives have a fitted effect of over 50% in size. Put shortly: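 Cytotoxicity was read from cellular ATP (CellTiter-Glo luminescence) after 16 hr at 37 C with 1 uM doxycycline induction. The inducer was added 2 hr after compound transfer to Tet-on ROR gamma CHO cells.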

The nature of assay [5]: qHTS assay to identify small molecule agonists of the AP-1 signaling pathway - cell viability counter screen (AID 1159525; calls by dose curve; note: nearly all actives have a fitted effect of over 55% in size). Put shortly: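 Intracellular ATP by Cell Titer Glo luminescence (30 min, RT) in the same ME-180 AP-1-bla wells after the 5 h compound exposure at 37 °C. Normalised to tetra n-octyl ammonium bromide and DMSO controls.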
Assay [6] can be described thus: qHTS assay to identify small molecule agonists of the AP-1 signaling pathway (AID 1159526; calls by dose curve).
Assay [7] can be described thus: qHTS assay to identify small molecule agonists of the RXR signaling pathway - cell viability counter screen (AID 1159529). Note: series mostly up to about 77 µM; nearly all actives have a fitted effect of over 50% in size. Put shortly: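 RXR-alpha-UAS-bla HEK 293T cells in medium with 2% charcoal-stripped FBS were pre-incubated 5 hr, then compound-treated 16 hr at 37 C. Viability was read by CellTiter-Glo luminescence in the same wells as the beta-lactamase assay, with tetraoctyl ammonium bromide as positive control.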

Assay [8] is described as follows: qHTS assay to identify small molecule antagonists of the retinoid acid receptor (RAR) signaling pathway - cell viability counter screen (AID 1159551). Note: nearly all actives have a fitted effect of over 35% in size. Put shortly:
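ATP-based viability, C3RL4 cells, 6 h at 37 C with 1 uM final retinol co-added after compound; luminescence read 30 min post CellTiter-Glo, RT.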

A short description of assay [9]: qHTS assay to identify small molecule antagonists of the retinoic acid receptor (RAR) signaling pathway (AID 1159552; note: nearly all actives have a fitted effect of over 50% in size; note: potency is the fitted concentration of half-maximal effect). The method in brief: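 Retinol signaling pathway inhibitors screened in C3RL4 RARE-luciferase reporter cells seeded overnight at 37 C, then compounds added with 1 uM (final) retinol as pathway substrate. After 6 hr at 37 C, luciferase luminescence read after 30 min at room temperature.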

Assay [10] can be described thus: qHTS assay to identify small molecule agonists of the retinoic acid receptor (RAR) signaling pathway (AID 1159553). Note: potency is the fitted concentration of half-maximal effect. The method in brief:
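Quantitative high-throughput format: the Tox21 10K library was tested on C3RL4 RARE-luciferase cells for 6 hr at 37 C and 5% CO2, with luminescence measured after a 30 min room-temperature reagent step.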

Assay [11] can be described thus: qHTS assay to identify small molecule antagonists of the estrogen related receptor (ERR) signaling pathway - cell viability counter screen (AID 1224818). Note: series mostly up to about 46 µM. Put shortly:
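Quantitative high-throughput viability counter screen in ERR cells. Compounds (DMSO) incubated 17.5 h at 37 C; read-out was CellTiter-Fluor fluorescence.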

The nature of assay [12]: qHTS assay to identify small molecule antagonists of the estrogen related receptor signaling pathway with the pleiotropic PPARgamma coactivator (PGC) cell viability counter screen (AID 1224822; note: series mostly up to about 46 µM). Put shortly:
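Cytotoxicity in the PGC/ERR cell line is assessed with CellTiter-Fluor, read as fluorescence intensity 30 min after reagent addition, following 17.5 h compound treatment at 37 C.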

Assay [13] in a line: qHTS assay to identify small molecule antagonists of the estrogen related receptor (ERR) signaling pathway from Tox21 library - cell viability counter screen (AID 1224834). Note: nearly all actives have a fitted effect of over 30% in size. Note: potency is the fitted concentration of half-maximal effect. Put shortly: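 Compounds in DMSO were pinned onto ERR cells that had been incubated for 6 h, and the plates were held at 37 C for 17.5 h. CellTiter-Fluor reagent was then added and fluorescence was measured after 30 min.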

Assay [14] deals with Nuclear receptor ROR-gamma (Homo sapiens) (UniProt P51449). Kind of assay: qHTS assay to identify small molecule antagonists of the retinoid-related orphan receptor gamma (ROR-gamma) signaling pathway (AID 1159521; note: nearly all actives have a fitted effect of over 50% in size; note: potency is the fitted concentration of half-maximal effect). Put shortly:
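Tet-on ROR-gamma CHO cells with ROR response element-luciferase reporter; compounds added 2 hr before 1 uM doxycycline induction, then 16 hr at 37 C. Antagonism scored as decreased ONE-Glo luminescence.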

Assay [15] can be described thus: qHTS assay to identify small molecule antagonists of the vitamin D receptor (VDR) signaling pathway - cell viability counter screen (AID 743225). Note: nearly all actives have a fitted effect of over 50% in size. The method in brief: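 VDR-UAS-bla HEK 293T cells were plated and incubated 4 h at 37C, then dosed with compound plus 3 nM (final) 1-alpha,25-dihydroxyvitamin D3 for 16 h. After the 2 h beta-lactamase read, viability in the same wells was read as CellTiter-Glo luminescence after 30 min at room temperature.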

Assay [16] has as its target Retinoic acid receptor RXR-alpha (Homo sapiens) (UniProt P19793). Kind of assay: qHTS assay to identify small molecule agonists of the RXR signaling pathway (AID 1159527; calls by dose curve; note: nearly all actives have a fitted effect of over 35% in size). The method in brief: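 GeneBLAzer RXR-alpha-UAS-bla HEK 293T cells in 2% charcoal-stripped FBS medium were exposed to compounds for 16 hr at 37 C in agonist mode. Beta-lactamase reporter read as 460/530 nm FRET ratio after 2 hr substrate loading.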

Chain of Retinoic acid receptor RXR-alpha (Homo sapiens) (P19793 whole entry, looked up): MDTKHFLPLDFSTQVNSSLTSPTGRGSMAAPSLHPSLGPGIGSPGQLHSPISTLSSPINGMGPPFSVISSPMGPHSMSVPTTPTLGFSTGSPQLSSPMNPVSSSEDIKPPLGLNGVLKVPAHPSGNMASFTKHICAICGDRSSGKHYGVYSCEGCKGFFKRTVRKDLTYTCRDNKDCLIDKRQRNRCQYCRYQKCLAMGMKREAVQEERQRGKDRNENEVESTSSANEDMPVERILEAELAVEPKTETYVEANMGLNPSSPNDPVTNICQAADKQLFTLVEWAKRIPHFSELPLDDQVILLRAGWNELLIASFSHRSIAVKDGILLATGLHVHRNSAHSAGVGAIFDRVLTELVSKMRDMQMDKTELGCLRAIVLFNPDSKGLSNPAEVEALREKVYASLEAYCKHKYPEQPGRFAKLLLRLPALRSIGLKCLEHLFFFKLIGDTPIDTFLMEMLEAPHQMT

Regarding `Cc1ncc(CNC(=O)N(CCCl)N=O)c(N)n1`, the result in assay [1], in [2], in [3], in [6], in [11] and in assay [12] was inactive. The Potency result in assay [4], in assay [5], in [7], in assay [8], in assay [9] and in assay [10] was “inactive” each time. Besides, the Potency entry in assay [13] is “inactive”.
With `CC1=C(C(=O)Nc2ccccc2)S(=O)(=O)CCO1`, the molecule was classed as inactive in assay [1], in assay [2], in assay [3] and in [6]. The Potency result in assay [4], in assay [8] and in [10] was “inactive” in each case. Besides, the Potency in assay [14] is 27.3 µM (active); in assay [13], 61.1 µM (active).
In the case of `COC(=O)C1=CCCN(C)C1`, the call in [15], in [1], in assay [2], in assay [3], in [11] and in [12] was inactive. For the same molecule, the Potency entry in assay [4], in [14], in assay [5], in assay [16], in [7] and in [8] was “inactive” in each case. Also, in [13], the Potency entry was “inactive”.
`O=C(Oc1ccc(Br)cc1)N1CCN2CCC1CC2`: the call in [15], in [1], in [2], in assay [3] and in assay [6] was inactive. Further, the Potency result in assay [4], in assay [5], in [16], in assay [7], in assay [8] and in [9] was “inactive” throughout. For the same molecule, the Potency result in assay [10] and in [13] was “inactive” in each case.
Take `CNC(=O)N(C)c1nc2ccccc2s1`: the molecule was classed as inactive in [15], in [1], in [2], in [3] and in assay [6]. Besides, the Potency entry in assay [4], in assay [14], in assay [5], in assay [8], in assay [9] and in [13] was “inactive” throughout. Also, the Potency in assay [10] is 2.43 µM (active).
`CC(C)(C)C(=O)C(Oc1ccc(Cl)cc1)n1cncn1` (stereo not given): the molecule was classed as inactive in assay [15], in assay [1], in assay [2], in [3] and in [6]. The Potency result in assay [14], in assay [5], in assay [8], in [9], in assay [10] and in assay [13] was “inactive” in each case.
On to `Fc1cc(Br)ccc1CBr`, for which the molecule was classed as inactive in [15], in assay [1], in [2], in assay [3] and in assay [6]. Besides, the Potency result in [4], in assay [14], in [5], in assay [16], in assay [7] and in assay [8] was “inactive” throughout. In addition, the Potency entry in assay [13] is “inactive”.
Regarding `CNC(=O)Oc1c(C(C)(C)C)cc(C)cc1C(C)(C)C`, the molecule was called inactive in assay [15], in assay [1], in assay [2], in assay [3] and in [6]. Besides, the Potency entry in assay [5], in assay [16], in [7], in assay [8], in [9] and in assay [10] was “inactive” each time. Also, the Potency result in [13] is “inactive”.
As to `CC(Oc1ccc(Oc2ncc(C(F)(F)F)cc2Cl)cc1)C(=O)O` (stereo not given), the call in assay [15], in assay [1], in assay [2], in assay [3] and in assay [6] was inactive. Further, the Potency in assay [14] was 27.3 µM (active). The Potency result in assay [5], in assay [8], in [9], in assay [10] and in [13] was “inactive” each time.
Regarding `CC1COC2(c3ccccc3Cl)c3cc(Cl)ccc3NC(=O)CN12` (stereo not given), the molecule was classed as inactive in assay [1], in [2] and in [3]. For the same molecule, the Potency entry in [4], in assay [14], in [5], in assay [16], in assay [7] and in assay [8] was “inactive” in each case. Further, in [10], the Potency result was “inactive”. In addition, the Potency in [9] was 29.8 µM (active).
For the molecule `CNNC`, the result in assay [15], in assay [1], in assay [2] and in [3] was inactive. The Potency entry in assay [4], in assay [14], in [5], in assay [16], in [7] and in assay [8] was “inactive” throughout. For the same molecule, the Potency entry in assay [9], in assay [10] and in assay [13] was “inactive” each time.
